PubChem BioAssay AID1345082 (National Center for Advancing Translational Sciences (NCATS), 2018)
In all, about 94,000 compounds went through this assay and about 4,000 (4.3%) were called active. Not shown: some 29% with an inconclusive outcome. The full list was thinned out, with actives kept by preference. A number with no mark means an inactive call. Calls come from the whole dose curve; as a rule, active = well fitted inhibition curve with a large enough effect; inconclusive = small, poorly fitted or top-dose-only effect; inactive = no such curve, though single readings can be large or run the other way.

Experiment: Cytotoxic Profiling in NIH 3T3 Cell Line of Diverse Libraries Using Quantitative High-Throughput Screening; note: nearly all actives have a fitted effect of over 55% in size
Details: NIH 3T3 viability, CellTiter-Glo ATP luminescence, 48-72 h; series mostly up to 96.7 µM; activity change, negative = cytotoxicity: at the top concentration
How it was run: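 NIH 3T3 cells at 400 cells/well received 23 nL of compound by pintool and were incubated 48 or 72 h at 37 °C. Viability was read as ATP-coupled CellTiter-Glo luminescence.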
% is set by controls: 0 for no effect and ±100 for the full control effect; potency is the fitted concentration of half-maximal effect.

SMILES	activity change, negative = cytotoxicity	Potency	outcome
Cc1noc2c(N3CCC(c4ccccc4)CC3)cc(-c3cccnc3)nc12	-24.6% [at 138 µM]	–	–
Cn1cc(CN2CCOC[C@H](Oc3ccc(S(C)(=O)=O)cc3)C2)c2ccccc21	–	28.2 µM (active)	–
COCCn1c2c(c(=O)n1-c1ccccc1)CCN(Cc1cccc(C#N)c1)C2	–	100 µM (active)	–
N#Cc1ccc(CN2CCC3(COc4ncccc4[S+](=O)([O-])N3)C2)cc1 (stereo unspecified)	-19.9%	–	–
Cc1cccc(C(=O)N2C[C@@H](COc3ccccc3)[C@H](C(N)=O)C2)c1	-10.5%	–	–
CC(=O)N1CCCC(c2nn(-c3ccccc3)c(=O)[nH]2)C1 (stereo unspecified)	-15.9% [at 138 µM]	–	–
O=C(NCC1CN(Cc2ccccc2)CC12CN(c1ccccc1)C2)Nc1ccccc1 (stereo unspecified)	–	39.8 µM (active)	–
COc1ccc(-c2cc(N3CCCN(C(=O)c4ccc(C)cc4)CC3)n[nH]2)cc1	-21.8%	–	–
O=C(c1cccc(F)c1)N1CCCC(CN2CCOCC2)CC1 (stereo unspecified)	-1.83%	–	–
CN(C)CCNC(=O)C(C)(C)Oc1nn(Cc2cccc(Cl)c2)c2ccccc12	–	10 µM (active)	–
CCCc1nnc(C[C@@H]2C[C@@H](C(C)C)[C@H](CN3CCC[C@H]3CO)C=C2C)o1	–	50.1 µM (active)	–
O=C(c1ccco1)N1Cc2[nH]cnc2C[C@H]1c1nc(-c2ccncc2)no1	-11.2% [at 138 µM]	–	–
CCn1nc(C)c(-c2cc(C(=O)N3CCCCCCNC(=O)[C@@H]4CCCC[C@@H]43)no2)c1C	–	–	inactive
COc1ccccc1C(=O)N1CCCN(CCc2ccccc2)c2ccccc21	–	31.6 µM (active)	–
COCCN1CCC2(CCC1=O)CCN(C(=O)Nc1cc(Cl)ccc1C)CC2	-17.5%	–	–
CC1=C[C@@H](CN2CCOCC2)[C@H](C(C)C)C[C@H]1Cc1nnc(-c2ccc([N+](=O)[O-])cc2)o1	–	35.5 µM (active)	–
O=C(Cc1ccccc1)Nc1ccc([C@@H](O)[C@H]2COCC(=O)N2)cc1	2.9% [at 138 µM]	–	–
O=C1NCCCCCN(C(=O)NCCc2ccccc2)[C@H]2CCC[C@@H]12	-18.9%	–	–
O=C(NC1CCCC1)NC1CCN(c2ccc3nnc(-c4ccccc4)n3n2)CC1	-31.4%	–	–
Cn1cnc(S(=O)(=O)N[C@H]2CCN(C(=O)c3ccco3)[C@H](C(=O)N[C@@H](Cc3cccs3)C(N)=O)C2)c1	-17.1%	–	–
CC1(C(=O)NCC2CCCO2)CCCc2cnc(Nc3ccccc3)nc21 (stereo unspecified)	–	–	inactive
O=C(c1ccccc1Cl)N1CCC(c2nc(-c3cccnn3)no2)CC1	3.48%	–	–
CC(C)CNC(=O)N1CCCC(c2nc(C(C)C)no2)CCNC(=O)CC1 (stereo unspecified)	-8.55%	–	–
COc1cccc(S(=O)(=O)N2CCC3(CC2)CC2C(=O)NCCN2C3)c1 (stereo unspecified)	-20.6%	–	–

SMILES	activity change, negative = cytotoxicity	Potency	outcome
CC(=O)N1CCN(c2cc(-c3noc([C@@H]4CCCN4C4CCC4)n3)ccn2)CC1	-7.66% [at 138 µM]	–	–
CC(C)Nc1ncc(C(=O)NC2CCCN(CCc3ccccc3)C2)cn1 (stereo unspecified)	-6.8%	–	–
CC(C)CNC(=O)C1CCCN(c2nccc(Nc3ccccc3F)n2)C1 (stereo unspecified)	–	44.7 µM (active)	–
CN(C)c1cccc(-c2ncc3c(n2)OCCN(Cc2ccc(F)cc2F)C3=O)c1	-22.8% [at 138 µM]	–	–
CCCOCCCNC(=O)c1c(C)noc1-c1cc(OC)c(OC)c(OC)c1	-17.4%	–	–
CCn1nc(CNC(=O)C2CCC(=O)N(C3CCCC3)C2)c2ccccc21 (stereo unspecified)	-3.82%	–	–
CC(C)(C)n1nnnc1C1CC2(CCOCC2)C(=O)N1Cc1ccc(F)cc1 (stereo unspecified)	-0.724%	–	–
COCC1CN(C(C)=O)CC12CCN(Cc1cccc(C#N)c1)CC2 (stereo unspecified)	-2.07%	–	–
Cn1nc(C2CCN(C(=O)c3cccc(Cl)c3)CC2)[nH]c1=O	-6.82% [at 138 µM]	–	–
O=C(NC1CCN(c2cc(-c3ccc(F)cc3)[nH]n2)C1)c1cc2ccccc2[nH]1 (stereo unspecified)	–	39.8 µM (active)	–
CCN(CC)C(=O)[C@@H](C)C1CC[C@@]2(C)Cc3sc(N)nc3[C@@H](C)[C@@H]2[C@H]1O (stereo partly specified)	-15.1% [at 174 µM]	–	–
CC1=C[C@@H](CC#N)[C@H](C(C)C)C[C@H]1CC(=O)N1CCN(C)CC1	-19.7% [at 174 µM]	–	–
CC(=O)N1CCC(N2CCC[C@H]2c2nc(-c3ccc(-c4cncnc4)nc3)no2)CC1	-21.4% [at 138 µM]	–	–
O=C1CC(c2ccccc2)N(Cc2ccncc2)CCCN(Cc2cccnc2)CCN1 (stereo unspecified)	-27.4%	–	–
CCOc1ccccc1NC(=O)Cn1c(N2CCOCC2)nc(CC)cc1=O	–	–	inactive
Cc1nn(-c2ccccc2)c2c1C(C(C)C)N(C1CN(C(=O)c3ccc(Cl)nc3)C1)C2=O (stereo unspecified)	2.41%	–	–
O=C(C1CCCCN1Cc1ccc(-c2cccs2)cc1)N1CCOCC1 (stereo unspecified)	0.343%	–	–
O=C(Nc1ccccc1)N1CCCC(c2nn(-c3ccccn3)c(=O)[nH]2)C1 (stereo unspecified)	-29.6%	–	–
CC(C)CCNC(=O)c1cnc2c(c1)N(Cc1ccccc1)CCC2	–	79.4 µM (active)	–
COc1cncc(-c2cccc(COc3ccc4c(cnn4CC[S+](C)(=O)[O-])c3)c2)c1	–	56.2 µM (active)	–
COc1cc2c(cc1OC)C(CNC(=O)c1ccc(Cl)cc1)N(C(=O)Nc1ccccc1)CC2 (stereo unspecified)	-27%	–	–
COc1ccccc1-c1cc(C(=O)NCc2ccccn2)nn2cnnc12	-25.9%	–	–
COCCCNC(=O)c1ccc2oc(-c3ccc(OC)nc3)nc2c1	-22% [at 138 µM]	–	–
CCc1ccc(C(=O)NC2CCN(c3cnn(CC)c(=O)c3)CC2)cc1	-15.7%	–	–

SMILES	activity change, negative = cytotoxicity	Potency	outcome
COc1ccccc1-c1onc(C)c1C(=O)NCc1ccc(Cl)cc1	-28.6%	–	–
COc1cccc(CC(=O)N2CCC(N3C(=O)CCC3C(=O)NCc3ccccc3)CC2)c1 (stereo unspecified)	-14.4%	–	–
CNC(=O)[C@@H]1[C@H]2CN(C3CCCCCC3)CCN2C[C@H]1c1ccccc1	-42.5%	–	–
C[S+](=O)([O-])c1cccc(-c2ncc3c(n2)OCCN(Cc2ccc(F)cc2F)C3=O)c1	–	28.2 µM (active)	–
CCN(C1CCOCC1)C1CN(C(=O)C2CC2)C1	-3.57%	–	–
COc1ccc(C(=O)N2CCN(C(=O)Nc3cccc(OC)c3)C[C@@H]2C(=O)N[C@H]2CCCNC2=O)cc1	4.28%	–	–
O=c1[nH]c(C2CCCN([S+](=O)([O-])c3cccc(C(F)(F)F)c3)C2)nn1-c1ccc(F)cc1 (stereo unspecified)	-13.8%	–	–
CC1(C)[C@H](Cc2cc(CC3CCCCC3)on2)C[C@@H]1NC1CCOCC1	–	31.6 µM (active)	–
Cc1ncccc1C(=O)N1CC2CC(C1)[C@H]1CCCC(=O)N1C2 (stereo partly specified)	-0.593%	–	–
O=C(O)C[C@@H]1CCN(C(=O)C(=O)O)C[C@@H]1CC1=NCCc2cc(F)ccc21	-4.26% [at 174 µM]	–	–
Cc1oc(-c2cccs2)nc1CN1CCOC(Cc2ccccc2)C1 (stereo unspecified)	-23.1%	–	–
Cc1noc(CC2CCOC3(CCN(C(=O)c4ccc(C#N)cc4)CC3)C2)n1 (stereo unspecified)	-17.6%	–	–
COC(=O)CNC(=O)NC1CCN(C(=O)N2CC3CC(C2)[C@H]2CCCC(=O)N2C3)CC1 (stereo partly specified)	4.02%	–	–
O=C(C1CCCC1)N1CCCCC1c1nc(C2CC2)n[nH]1 (stereo unspecified)	–	–	inactive
COc1cccc(C(=O)N2CCC(c3nn(-c4ccccc4)c(=O)[nH]3)CC2)c1	-22.9%	–	–
COc1ccccc1CN1CC[C@@H](CO)N(C)c2ncccc2C1	–	35.5 µM (active)	–
CC(C)CNC(=O)c1nnn2c1COC(c1ccc(Br)cc1)C2 (stereo unspecified)	-19.1%	–	–
Cn1ncc2c(C(=O)NCC#N)cc(-c3cccc(C(F)(F)F)c3)nc21	–	–	inactive
O=C(c1ccccn1)N1CCn2c(nnc2C2CCCNC2)C1 (stereo unspecified)	4.23% [at 138 µM]	–	–
COc1ccc(C(=O)N2CCCC2C(=O)N2CCCC2c2nc3ccncc3[nH]2)cc1 (stereo unspecified)	-3.18%	–	–
Cc1noc(C2CC3(CCN(C(=O)c4cccnc4C)CC3)CN2C)n1 (stereo unspecified)	1.03%	–	–
CC1CCC2(CC1)OCC(C(=O)NCc1ccc3c(c1)OCO3)N2C(=O)c1ccccc1F (stereo unspecified)	–	20 µM (active)	–
CCC1CN(Cc2cn(-c3ccccc3)nc2-c2ccc(OC)cc2F)CCO1 (stereo unspecified)	-4.55%	–	–
CC(C)NC(=O)N1CCN(CCCn2nc3n(c2=O)CCCC3)CC1	-16.3%	–	–

SMILES	activity change, negative = cytotoxicity	Potency	outcome
O=C(c1ccoc1)N1CC(Oc2ccc(-c3nc(-c4ccccc4)no3)cc2)C1	-5.84%	–	–
CN(Cc1cccc(C(F)(F)F)c1)Cc1cccc(C(F)(F)F)c1	-4.01%	–	–
CCC(CC)C(=O)N[C@H]1C[C@@H](Cc2cc(COc3ccccc3)on2)C1(C)C	–	70.8 µM (active)	–
Cc1cc(CNC(=O)C2CCCN(C3CCN(CCc4ccccc4)CC3)C2)on1 (stereo unspecified)	0.71%	–	–
O=C(NCc1nnc2n1C(C(=O)NC1CC1)CC2)c1ccncc1 (stereo unspecified)	-3.99%	–	–
CN1Cc2c(cc(N3CCOCC3)nc2-c2cccc(F)c2)C1=O	–	8.91 µM (active)	–
O=C(C1CC1)N1CCn2c(nn(-c3ccc(F)cc3)c2=O)C1	-29.2% [at 138 µM]	–	–
COc1cccc([S+](=O)([O-])N2CCC3(C2)N=C(c2ccncc2)C(=O)N3)c1 (stereo unspecified)	–	–	inactive
CC1=C[C@@H](CNC2CC2)[C@H](C(C)C)C[C@H]1Cc1nnc(-c2ccc(C)cc2)o1	–	39.8 µM (active)	–
O=C(c1cccnc1)N1CCC(Cc2nc(C3CCOCC3)no2)CC1	-28.1%	–	–
O=C(c1cccn1C1CC1)N1C[C@H](CO)C[C@H](CN2CCCC2)C1	-2.77%	–	–
CC(=O)Nc1ccc(NC(=O)Cn2nc3c(cc2=O)CCCCC3)cc1	–	–	inactive
COc1ccc(F)cc1-c1ccc(CN2CCC(NC(=O)c3ccccc3)C2)cc1 (stereo unspecified)	–	35.5 µM (active)	–
CCOCCN1C(=O)COC[C@@H]1[C@H](O)c1ccc(NC(=O)c2cnccn2)cc1	-12.3% [at 138 µM]	–	–
O=C(c1ccc(F)c(F)c1)N1CCC([C@@H]2CNC[C@H]2CO)CC1	–	–	inactive
Cc1noc([C@@H]2CN(S(=O)(=O)c3cccs3)C[C@H]2C(N)=O)n1	-16.9%	–	–
O=C(NC1CCN(c2cc(-c3ccc(Cl)cc3)[nH]n2)C1)c1c[nH]c2ccccc12 (stereo unspecified)	–	39.8 µM (active)	–
CCNC(=O)[C@@H]1C[C@@H](NC(=O)c2csc(C)c2CC)CN1C1CCCC1	-28.1%	–	–
O=C(c1ccc(Cl)cc1)N1CCCC2(CNc3ncccc3[S+](=O)([O-])N2)C1 (stereo unspecified)	-20%	–	–
CC(=O)c1ccc(NC(=O)N2CCc3c(nc(-c4ccc(F)cc4)[nH]c3=O)C2)cc1	-8.56%	–	–
COc1cc(NC(=O)c2cc3c(N4CCSCC4)nc(C)cn3n2)cc(OC)c1	-19.2%	–	–
CN(C)C(=O)C1CN(C(=O)C2CCCC2)CC12CCOCC2 (stereo unspecified)	–	–	inactive
COc1ccc(S(=O)(=O)NCCc2noc(-c3ccncc3)n2)cc1	-28.4%	–	–
COc1ccccc1N1CCN(C(=O)CCc2conc2-c2ccccc2F)CC1	-8.02%	–	–
